Data on 20 compounds can be found in PubChem BioAssay (NCI).

Assay [1] can be described thus: NCI Yeast Anticancer Drug Screen. Data for the rad50 strain (AID 155).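 Note: 0% = growth of vehicle-only cultures of the same strain.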 As to conditions: S. cerevisiae rad50 strain growth inhibition; at 50.0 µM; active compounds read high. A digest of the protocol:
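Growth of the mutant yeast was measured after compound exposure and referenced to vehicle-treated cultures.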

The nature of assay [2]: NCI Yeast Anticancer Drug Screen. Data for the mec2-1 strain (AID 157). As to conditions: S. cerevisiae mec2-1 strain, at 50.0 µM, active compounds read high. A digest of the protocol:
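Strain: mec2-1 (DNA repair/cell cycle alteration). Compound exposure, then growth measured; inhibition expressed relative to vehicle.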

Assay [3] in a line: NCI Yeast Anticancer Drug Screen. Data for the sgs1 mgt1 strain (AID 161).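 Note: 0% = growth of cultures given vehicle only.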 The conditions noted are these: S. cerevisiae sgs1 mgt1 strain, at 50.0 µM, active compounds read high. A digest of the protocol:
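Genetically altered yeast, compound exposure, growth inhibition relative to vehicle.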

Assay [4] is described as follows: NCI Yeast Anticancer Drug Screen. Data for the cln2 rad14 strain (AID 165).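 Note: 0% = growth equal to vehicle treated cultures.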 As to conditions: S. cerevisiae cln2 rad14 strain, at 50.0 µM, active compounds read high. A digest of the protocol: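 Compounds are applied to the cln2 rad14 yeast strain, and growth is then compared with that of vehicle-treated cultures to give inhibition.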
Assay [5] can be described thus: NCI Yeast Anticancer Drug Screen. Data for the bub3 strain (AID 167). The conditions noted are these: S. cerevisiae bub3 mutant strain, at 50.0 µM, active compounds read high. A digest of the protocol:
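Whole-cell yeast assay. The mutant strain was incubated with compounds, and growth inhibition was determined by comparison with vehicle-treated cells.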

Assay [6] is described as follows: NCI Yeast Anticancer Drug Screen. Data for the mlh1 rad18 strain (AID 175). The conditions noted are these: S. cerevisiae mlh1 rad18 strain growth inhibition; at 50.0 µM; active compounds read high. A digest of the protocol: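 Read-out is yeast growth inhibition, calculated against vehicle-only controls. The compound was applied to a strain engineered with DNA damage repair alterations.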

About 79,000 compounds went through this panel and 15% of them were active in at least one assay; those are over-represented in the sample as a whole. A number with no mark means an inactive call. Active and inactive are the calls of the source. Cut-off read from the data, not from the text of the source: active = growth inhibition above about 70%; inactive = the rest.

As for `CC(=O)O[C@@H]1C[C@H](C)CC(C)(C)C1`, the growth inhibition in assay [1] is 3.35%; in assay [2], 5.75%; in assay [3], -10.6%; in assay [4], -3.7%; in assay [5] it was 0.4%; in assay [6], -3.1%.
Turning to `CN(C)c1ccc(C2SCC(=O)N2NS(=O)(=O)c2cccc(C(=O)O)c2)cc1` (stereo not given), the growth inhibition in assay [1] was 5.05%; in assay [2], -21.2%; in assay [3] it was -10.8%; in assay [4], 4.75%; in assay [5], -24.6%; in assay [6] it was -2.2%.
As to `CC(=O)Nc1ccc(N)cc1N`, the growth inhibition was -1.3% in assay [1]; -37.8% in assay [2]; -17.9% in assay [3]; 29.7% in assay [4]; -6.35% in assay [5]; 13.8% in assay [6].
For the compound `CCc1cc2c(oc3c4ccccc4ccc23)c(=O)[nH]1`, the growth inhibition in assay [1] was -8.95%; in assay [2], -12.6%; in assay [3], -15.7%; in assay [4], -14.3%; in assay [5], -25.4%; in assay [6], -7.55%.
With `COc1ccc(Nc2cccc(Cl)c2)cc1`, the growth inhibition in assay [1] is 97% (active); in assay [2], 98.2% (active); in assay [3] it was 96.5% (active); in assay [4], 95.9% (active); in assay [5], 95.6% (active); in assay [6], 97.8% (active).
Regarding `CS(=O)(=O)CC(=O)c1ccc(Br)cc1`, the growth inhibition in assay [1] was -3.1%; in assay [2], -4.05%; in assay [3], 14.1%; in assay [4], -12.8%; in assay [5], -5.45%; in assay [6], 10.3%.
Consider `COc1cccc(C2N=NC3=C(CCCC3)N2O)c1O` (stereo not given), for which the growth inhibition in assay [1] is 14.4%; in assay [2] it was 11%; in assay [3] it was 10.2%; in assay [4], 21.4%; in assay [5] it was 25.1%; in assay [6] it was 19.5%.
For `CCOC(=O)c1ccc(OC)cc1`, the growth inhibition is -12.7% in assay [1]; -25.4% in assay [2]; -8.8% in assay [3]; 2.8% in assay [4]; -3.55% in assay [5]; -17.4% in assay [6].
For `Nc1cc(C(=O)O)c2ccccc2c1`, the growth inhibition is 4.5% in assay [1]; -6.95% in assay [2]; -5.7% in assay [3]; -16.8% in assay [4]; 3.45% in assay [5]; 5.15% in assay [6].
As for `S=C(Nc1ccccc1)NC1SNC(=Nc2ccccc2)N1c1ccccc1` (stereo not given), the growth inhibition is 98.2% (active) in assay [1]; 99.4% (active) in assay [2]; 98.8% (active) in assay [3]; 99.3% (active) in assay [4]; 99.3% (active) in assay [5]; 99% (active) in assay [6].
In the case of `CC1(C)OC(C)(C)c2c1nnc(-c1ccccc1[N+](=O)[O-])[n+]2[O-]`, the growth inhibition in assay [1] is 8.1%; in assay [2], 11.5%; in assay [3], 22.4%; in assay [4] it was 12.8%; in assay [5], 26.9%; in assay [6], 14.1%.
In the case of `COc1cc2c(cc1OC)C1(c3ccccc3)ON=C(c3ccccc3)N1CS2` (stereo not given), the growth inhibition in assay [1] is -14.1%; in assay [2] it was -12.4%; in assay [3], 8.95%; in assay [4], -32.4%; in assay [5], -7.05%; in assay [6] it was -11.1%.
As to `Cc1ccc(OC(=O)c2ccccc2)cc1CC(Cl)(Cl)Cl`, the growth inhibition in assay [1] is -0.75%; in assay [2], -6%; in assay [3], -9.3%; in assay [4], -19.3%; in assay [5] it was 2.8%; in assay [6], -14.3%.
As to `O=C1OCC/C1=C1/NC2CCCCC2NC1=O` (stereo not given), the growth inhibition is -6.55% in assay [1]; -16.1% in assay [2]; 1.15% in assay [3]; -24.6% in assay [4]; -6.25% in assay [5]; -14.1% in assay [6].
As for `O=C(O)c1c(Cl)ccc([N+](=O)[O-])c1Cl`, the growth inhibition in assay [1] was -4.45%; in assay [2] it was -24.2%; in assay [3], -8.95%; in assay [4] it was 8.8%; in assay [5] it was -10.6%; in assay [6] it was -1.45%.
Consider `COc1ccc(C(c2cc3c(cc2O)OCO3)N2CCCCC2)c(OC)c1` (stereo not given), for which the growth inhibition in assay [1] is -31.2%; in assay [2], -13.1%; in assay [3], -12.2%; in assay [4], -22.4%; in assay [5] it was -2.15%; in assay [6], -6.95%.
As for `C/C(=C\c1ccc(OCCN2CCOCC2)cc1)c1ccc2c(c1)C(C)(C)CCC2(C)C`, the growth inhibition in assay [1] was -3.2%; in assay [2], -11.9%; in assay [3], 16.1%; in assay [4], -4.95%; in assay [5], -20.6%; in assay [6] it was -25.9%.
On to `O=C1c2ccccc2C(=O)c2c(Nc3ccc(Nc4cccc5c4C(=O)c4ccccc4C5=O)c4c3C(=O)c3ccccc3C4=O)cccc21`, for which the growth inhibition in assay [1] was -28.4%; in assay [2] it was -39%; in assay [3], 4.7%; in assay [4] it was -3.2%; in assay [5], -19.3%; in assay [6], -26.8%.
`Nc1c(-c2nc3ccccc3s2)[n+]([O-])c2ccccc2[n+]1[O-]`: the growth inhibition was 7.45% in assay [1]; 20.6% in assay [2]; 19% in assay [3]; 29.6% in assay [4]; -57.8% in assay [5]; 15.9% in assay [6].
Take `Cc1ccccc1C(=O)OCC(=O)c1ccc(-c2ccccc2)cc1`: the growth inhibition was -17.6% in assay [1]; -9.4% in assay [2]; -1.35% in assay [3]; -37.5% in assay [4]; 14% in assay [5]; -20.7% in assay [6].
